Screening results: PubChem, several laboratories
Only some compounds are listed: those with a hit (about 3.1% of all), similar ones and a draw of the others.
Cl transport mod: modulators of human KCC2 chloride dependent transport. KCC2 cells, thallium flux FluoZin-2 fluorescence. B-score of Tl+ flux slope (higher = more flux/activation; lower = inhibition) at 10 µM. actives 2.2% (n = 190,000). AID 1456;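 active means thallium flux slope and its plate-corrected score both differing from the plate sample mean at a set confidence after two filtering rounds, in either direction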;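 further: slope of fluorescence scaled to starting intensity during 10 to 20 s after thallium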
S1P3 antagonist: blocks the human S1P3 receptor; CHO S1P3 NFAT-BLA reporter, FRET fluorescence, antagonist mode; inhibition, % at 4.98 µM; actives 0.27% (n = 170,000); AID 485;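 active means inhibition above the plate cutoff, the mean inhibition of test wells on that plate plus 3 SD, cut at about 28% in these data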;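 further: cells challenged with S1P at its EC80 of 0.8 µM; blue over green emission ratio from cleaved BLA substrate after 4 h stimulation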
Target sequence (Q99500 whole entry, looked up): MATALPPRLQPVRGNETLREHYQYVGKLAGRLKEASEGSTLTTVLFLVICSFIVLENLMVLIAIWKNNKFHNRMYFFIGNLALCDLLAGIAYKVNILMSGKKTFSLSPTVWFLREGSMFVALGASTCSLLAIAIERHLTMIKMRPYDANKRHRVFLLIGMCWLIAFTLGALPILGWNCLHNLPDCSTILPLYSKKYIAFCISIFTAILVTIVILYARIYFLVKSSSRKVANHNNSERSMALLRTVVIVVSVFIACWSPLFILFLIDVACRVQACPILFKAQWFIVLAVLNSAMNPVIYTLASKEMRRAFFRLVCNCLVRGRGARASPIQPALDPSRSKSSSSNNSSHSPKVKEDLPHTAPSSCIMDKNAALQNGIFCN
EP2 antag: blocks the human prostaglandin E2 receptor EP2 | P43116 | C6 glioma cells expressing human EP2, cAMP TR-FRET; cells stimulated with saturating PGE2 | inhibition, % at 25 µM | actives 0.52% (n = 260,000) | AID 1422;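 active means percent inhibition above 40 after rounding to a whole number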;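 further: rat C6 glioma host cells with rolipram phosphodiesterase inhibitor present; the protocol text gives 20 µM as final concentration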
Target sequence (P43116 whole entry, looked up): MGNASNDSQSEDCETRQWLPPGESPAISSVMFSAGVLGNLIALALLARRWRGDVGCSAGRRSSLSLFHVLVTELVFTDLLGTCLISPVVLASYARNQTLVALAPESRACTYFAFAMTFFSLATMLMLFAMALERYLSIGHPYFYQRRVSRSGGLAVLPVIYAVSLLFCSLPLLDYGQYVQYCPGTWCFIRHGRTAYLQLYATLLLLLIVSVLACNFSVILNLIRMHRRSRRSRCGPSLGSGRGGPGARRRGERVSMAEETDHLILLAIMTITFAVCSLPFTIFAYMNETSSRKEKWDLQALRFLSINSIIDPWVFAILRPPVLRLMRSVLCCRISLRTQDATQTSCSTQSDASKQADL
EP2 mod: EP2 receptor (human) modulation; induction, % at 25 µM; P43116; actives 0.83% (n = 260,000); EP2-expressing cells, cAMP HTRF FRET, PGE2 co-stimulation; AID 940;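 active means compounds whose cAMP rise, as percent of the full-agonist control response, exceeds 60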;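 further: rat C6 glioma line stably carrying human EP2 under a CMV promoter; the protocol text gives 20 µM as final concentration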
KCC2 sec1: KCC2 (human) modulation, secondary assay; actives 15% (n = 3,700); HEK293-KCC2, thallium flux, FluoZin2 fluorescence; stronger effect = higher value; shares compounds with Cl transport mod; normalised thallium flux (F/F0 slope) at 10 µM;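 active means thallium flux slope above the same plate's solvent-only control mean plus 3 SD; inconclusive means the two replicate wells disagree; inactive means no significant difference from solvent-only control wells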
KCC2 bumet counter: thallium flux despite bumetanide block in KCC2 cells, secondary assay 3. shares compounds with Cl transport mod. HEK293-KCC2 + bumetanide/ouabain, thallium flux FluoZin2; stronger effect = higher value. normalized thallium flux at 10 µM. actives 49% (n = 3,700);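 active means thallium entry rate above the same plate's blocked-transporter control wells by more than 3 SD; inconclusive means the two repeat wells disagree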;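 further: raw slope of fluorescence over initial fluorescence between 10 and 20 s after thallium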
KCC2 sec2: confirmation of human KCC2 transport modulators | HEK293-KCC2, thallium flux FluoZin2 fluorescence; actives lie on both sides; F/F0 rise rate, 10–20 s post-thallium | normalized thallium flux at 10 µM | shares compounds with Cl transport mod | actives 23% (n = 3,700);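 active means thallium flux slope more than 3 SD above or below the plate's solvent-only control mean, mostly below; inconclusive means the two repeat wells disagreed; inactive means no significant shift from solvent-only controls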
HEK counter1: acts in parental HEK cells, KCC2 counter-screen | shares compounds with Cl transport mod | HEK293 parental cells, thallium flux FluoZin2, ouabain; baseline-ratio fluorescence slope, 10–20 s after thallium | thallium flux rate (normalised fluorescence) at 10 µM | actives 46% (n = 3,700);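 active means thallium flux rate significantly above the same plate's solvent-only control wells, beyond their mean plus 3 SD; inconclusive means the two replicate wells gave conflicting results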
KCC2 ouabain: modulates human KCC2 on retest with ouabain; shares compounds with Cl transport mod; HEK293-KCC2, thallium flux FluoZin2 fluorescence; bidirectional: low = inhibitor, high = activator; raw Tl+ flux slope (below DMSO = inhibition, above = activation) at 10 µM; actives 48% (n = 3,700); AID 1717;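 active means thallium flux slope beyond 3 SD from same-plate DMSO control mean in most replicates, usually higher, sometimes lower; inconclusive means repeat tests gave conflicting results; inactive means no significant difference from controls in most replicates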;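 further: slope of initial-normalized fluorescence between seconds 10 and 20 after thallium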
HEK counter2: parental HEK flux effect, counter-screen 2 | shares compounds with Cl transport mod | HEK293 parental, thallium flux FluoZin-2 fluorescence slope | thallium flux slope at 10 µM | actives 33% (n = 3,700);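 active means thallium flux slope above the same plate's solvent-control mean plus 3 SD in both duplicate wells; inconclusive means duplicate wells that disagreed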;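 further: run without ouabain in cells lacking the KCC2 cotransporter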
Each line names hits and unclear results; the compound was inactive in the other large screens (follow-up assays come after a bar, where shown).

O=C(Nc1ccccc1N1CCCC1)c1cccc(F)c1	none (no result: Cl transport mod, S1P3 antagonist)
Cc1nnc(SCC(=O)NNC(=O)c2ccco2)n1-c1cccc(Cl)c1	Cl transport mod -3.6 | KCC2 sec1 inactive | KCC2 bumet counter inconclusive | KCC2 sec2 inactive | HEK counter1 inactive | KCC2 ouabain inactive | HEK counter2 inconclusive
Nc1cc(Cl)ccc1Oc1ccccc1	none
CC(/C=C/c1ccccc1)=N\NC(=S)NC(C)C	Cl transport mod 8.02 | KCC2 sec1 inactive | KCC2 bumet counter 0.0181 | KCC2 sec2 inactive | HEK counter1 0.0171 | KCC2 ouabain inconclusive | HEK counter2 0.0136
CCOC(=O)C1=NN(C(=O)c2ccco2)C2(CC2)C1	none
COc1ccc(NC(=O)CSc2nnc(-c3ccccc3Br)n2C)c(OC)c1	none (no result: Cl transport mod, S1P3 antagonist)
Cc1ccc(-c2cc(-c3ccccc3Cl)c(C#N)c(N)n2)o1	none
CC(=O)Nc1ccc(C(=O)c2ccccc2)cc1	none
COc1ccc(CNC(=O)/C(=C/c2ccco2)NC(=O)c2ccccc2)cc1OC	none (no result: Cl transport mod, S1P3 antagonist)
CCOc1cccc(/C(O)=C2/C(=O)C(=O)N(CCOC)C2c2cccs2)c1 (configuration not stated)	none (no result: Cl transport mod, S1P3 antagonist)
CCOC(=O)CNC(=O)c1sc(NC(=O)c2ccccc2F)nc1C	none
CCc1nc(SCC(=O)N2CCc3ccccc3C2)c2c(C)c(C)sc2n1	none (no result: Cl transport mod, S1P3 antagonist)
CCC(=O)/C=C1/Sc2ccccc2N1CC	none (no result: S1P3 antagonist)
O=C(Cc1cccc2ccccc12)N/N=C/c1ccc(Sc2cccc3cccnc23)o1	Cl transport mod 10 (no result: S1P3 antagonist, EP2 antag) | KCC2 sec1 inactive | KCC2 bumet counter 0.013 | KCC2 sec2 inactive | HEK counter1 0.011 | KCC2 ouabain 0.025 | HEK counter2 0.013
Cc1ccccc1OCC(O)Cn1c(NC2CCCCC2)nc2c1c(=O)[nH]c(=O)n2C (configuration not stated)	none (no result: Cl transport mod, S1P3 antagonist)
CSc1sc(C(=O)O)c2c1C(=O)CCC2	Cl transport mod -4 (no result: S1P3 antagonist) | KCC2 sec1 inactive | KCC2 bumet counter inconclusive | KCC2 sec2 inactive | HEK counter1 inactive | KCC2 ouabain inactive | HEK counter2 inactive
S=c1[nH]nc(-c2cccc(Cl)c2)n1/N=C/c1ccc(-c2ccccc2Br)o1	none
O=C(NC(=S)N1CCCCCC1)c1ccccc1Cl	Cl transport mod 23 | KCC2 sec1 0.025 | KCC2 bumet counter 0.054 | KCC2 sec2 inactive | HEK counter1 0.024 | KCC2 ouabain 0.048 | HEK counter2 0.014
COc1cc(/C=C2\SC(=S)N(CC3CCCO3)C2=O)ccc1OC(=O)c1cccc(C)c1 (configuration not stated)	none (no result: Cl transport mod, S1P3 antagonist)
O=C(C1CCN(S(=O)(=O)c2cccs2)CC1)N1CCc2ccccc2C1	Cl transport mod -4.1 | KCC2 sec1 inactive | KCC2 bumet counter inactive | KCC2 sec2 0.024 | HEK counter1 inactive | KCC2 ouabain 0.018 | HEK counter2 inactive
CCc1cc(=O)[nH]c(NC2CCN(C(=O)C(C)(C)c3ccc(Cl)cc3)CC2)n1	none (no result: Cl transport mod, S1P3 antagonist)
Cc1ccc(SCCNC(=O)/C=C/c2cccc([N+](=O)[O-])c2)cc1	Cl transport mod -4.5 | KCC2 sec1 inactive | KCC2 bumet counter inactive | KCC2 sec2 inactive | HEK counter1 inactive | KCC2 ouabain 0.015 | HEK counter2 inactive
O=C(NC(=S)Nc1ccccc1N1CCCCC1)c1ccccc1	Cl transport mod 11.9 | KCC2 sec1 inactive | KCC2 bumet counter 0.0228 | KCC2 sec2 inactive | HEK counter1 0.0112 | KCC2 ouabain 0.0277 | HEK counter2 inconclusive
COc1ccc(CN(Cc2cn(C)c3ccccc23)CC2CCCO2)c(OC)c1OC (configuration not stated)	none (no result: Cl transport mod, S1P3 antagonist)
Cc1onc(-c2ccccc2Cl)c1C(=O)NC(=S)Nc1ccc(C(C)(C)C)cc1	Cl transport mod 6.9 | KCC2 sec1 inactive | KCC2 bumet counter 0.012 | KCC2 sec2 inactive | HEK counter1 0.013 | KCC2 ouabain inactive | HEK counter2 0.013
CC1Cc2ccccc2N1C(=O)COC(=O)c1cccnc1Cl (configuration not stated)	Cl transport mod -4 (no result: S1P3 antagonist) | KCC2 sec1 inactive | KCC2 bumet counter inactive | KCC2 sec2 inactive | HEK counter1 inactive | KCC2 ouabain inconclusive | HEK counter2 inconclusive
CS(=O)(=O)c1cncnc1C1CCCN(C(=O)Nc2ccccc2F)C1 (configuration not stated)	none (no result: Cl transport mod, S1P3 antagonist, EP2 antag)
CCOc1ccccc1N1CCN(CC(O)COc2ccc3c(C)cc(=O)oc3c2)CC1 (configuration not stated)	Cl transport mod 6.25 (no result: S1P3 antagonist) | KCC2 sec1 inactive | KCC2 bumet counter inactive | KCC2 sec2 inactive | HEK counter1 inactive | KCC2 ouabain inactive | HEK counter2 inactive
CCCOc1ccc(N2C(=O)C3ON(c4ccccc4)C(c4ccc(O)c(OC)c4)C3C2=O)cc1 (configuration not stated)	none (no result: S1P3 antagonist, EP2 antag) | KCC2 sec1 inactive | KCC2 bumet counter inactive | KCC2 sec2 inconclusive | HEK counter1 inactive | KCC2 ouabain inactive | HEK counter2 inactive
Cc1nc(N2CCN(C(=O)c3ccc(Cl)cc3)CC2)c(C#N)c2c1COC(C)(C)C2	none (no result: S1P3 antagonist) | KCC2 sec1 inactive | KCC2 bumet counter inactive | KCC2 sec2 inactive | HEK counter1 inconclusive | KCC2 ouabain inactive | HEK counter2 inactive
Cc1c(O)ccc2c(CN(C)Cc3ccccc3)cc(=O)oc12	Cl transport mod -6.6 | KCC2 sec1 inactive | KCC2 bumet counter inactive | KCC2 sec2 inactive | HEK counter1 inconclusive | KCC2 ouabain 0.015 | HEK counter2 inactive
CCCn1c(SCC(=O)Nc2ccccc2C(=O)OC)nc2c1c(=O)n(C)c(=O)n2C	none
CC(C)(C)c1ccc(/C=N/NC(=S)Nc2cccnc2)cc1	Cl transport mod 12.1 | KCC2 sec1 inactive | KCC2 bumet counter 0.0316 | KCC2 sec2 inactive | HEK counter1 0.012 | KCC2 ouabain inconclusive | HEK counter2 0.0108
CC1=C(C(=O)OCc2ccccc2)C(c2ccco2)C2=C(CC(C)(C)CC2=O)N1 (configuration not stated)	Cl transport mod -4.3 | KCC2 sec1 inconclusive | KCC2 bumet counter inactive | KCC2 sec2 inactive | HEK counter1 inactive | KCC2 ouabain 0.05 | HEK counter2 inconclusive
S=c1[nH]nc(-c2cccc(Cl)c2)n1/N=C/c1ccco1	Cl transport mod 13.8 | KCC2 sec1 inconclusive | KCC2 bumet counter 0.0207 | KCC2 sec2 inactive | HEK counter1 0.0179 | KCC2 ouabain 0.0315 | HEK counter2 inactive
